Several values for one entry are separate records, joined by “and”; a condition that tells them apart may be missing. Equal values may be shown once.

The experiment concerns HL-1. Description: protection of cardiomyocytes from stress damage, SAR follow-up, cell-based, panel, H9c2 and HL-1, ATP luminescence, set 2 (AID 651871).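 Further: cells exposed to stressor for 2 h before ATP readout; reference of the scale not given here.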 To be noted: H9c2/HL-1 cardiomyocytes, 2-deoxyglucose stress, with 2-deoxyglucose, run 2, at 79 µM (top of the series).
In the case of `COc1ccc2nc(-c3cc(OC)c(OC)c(OC)c3)cc(C(=O)NCC(=O)Nc3ccc(C(C)=O)cc3)c2c1`, the activity (protection/inhibition) came out at 54.8%.
The figure for `CCOC(=O)c1cccc(NC(=O)CNC(=O)c2cc(-c3cc(OC)c(OC)c(OC)c3)nc3ccccc23)c1` is 75.9%.
On to `COc1ccc2c(c1OC)C(=O)N1c3ccccc3C(=O)N(Cc3cccc(Cl)c3Cl)C21` (stereo not drawn), for which the activity (protection/inhibition) was 27.7% and -9.62%.

The record behind these values is PubChem BioAssay AID651871 (Sanford-Burnham Center for Chemical Genomics, 2012).
